{
  "source": "paper PMC10313818",
  "experiment_in_all_cases": "cross-linking mass spectrometry",
  "conditions_in_all_cases": "not determined",
  "key": {"ACACA": {"biological_target": "ACACA (UniProt Q13085)"}, "COX7C": {"biological_target": "COX7C (UniProt P15954)", "sequence (P15954 whole entry)": "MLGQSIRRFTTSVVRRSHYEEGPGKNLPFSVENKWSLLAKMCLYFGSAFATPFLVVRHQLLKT"}, "HSDL2": {"biological_target": "HSDL2 (UniProt Q6YN16)", "sequence (Q6YN16 whole entry)": "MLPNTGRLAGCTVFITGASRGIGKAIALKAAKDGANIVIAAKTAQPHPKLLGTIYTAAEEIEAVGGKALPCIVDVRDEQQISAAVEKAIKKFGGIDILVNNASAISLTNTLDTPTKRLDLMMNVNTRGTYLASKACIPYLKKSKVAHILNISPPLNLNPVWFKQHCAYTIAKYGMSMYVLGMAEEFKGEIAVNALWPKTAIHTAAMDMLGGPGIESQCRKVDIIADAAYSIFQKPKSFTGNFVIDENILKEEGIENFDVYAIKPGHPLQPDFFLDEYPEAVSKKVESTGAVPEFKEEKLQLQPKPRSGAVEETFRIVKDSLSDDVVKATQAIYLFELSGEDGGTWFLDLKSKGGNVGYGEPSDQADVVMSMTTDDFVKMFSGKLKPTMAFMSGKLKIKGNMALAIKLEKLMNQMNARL"}, "IDH3G": {"biological_target": "IDH3G (UniProt P51553)"}, "ADCK1": {"biological_target": "ADCK1 (UniProt Q86TW2)"}, "ALDH3A2": {"biological_target": "ALDH3A2 (UniProt P51648)"}, "APOO": {"biological_target": "APOO (UniProt Q9BUR5)"}, "ATP5PF": {"biological_target": "ATP5PF (UniProt P18859)"}, "COQ3": {"biological_target": "COQ3 (UniProt Q9NZJ6)", "sequence (Q9NZJ6 whole entry)": "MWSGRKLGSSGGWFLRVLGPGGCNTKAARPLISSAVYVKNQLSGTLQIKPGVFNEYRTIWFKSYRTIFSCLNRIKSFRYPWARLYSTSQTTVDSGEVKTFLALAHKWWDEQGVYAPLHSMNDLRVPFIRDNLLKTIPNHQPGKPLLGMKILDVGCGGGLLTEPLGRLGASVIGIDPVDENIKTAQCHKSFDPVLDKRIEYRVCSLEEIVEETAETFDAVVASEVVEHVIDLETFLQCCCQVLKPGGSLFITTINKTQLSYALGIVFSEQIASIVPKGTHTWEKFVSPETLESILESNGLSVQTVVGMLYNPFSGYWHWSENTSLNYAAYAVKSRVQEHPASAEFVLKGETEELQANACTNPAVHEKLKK"}, "GUF1": {"biological_target": "GUF1 (UniProt Q8N442)", "sequence (Q8N442 whole entry)": "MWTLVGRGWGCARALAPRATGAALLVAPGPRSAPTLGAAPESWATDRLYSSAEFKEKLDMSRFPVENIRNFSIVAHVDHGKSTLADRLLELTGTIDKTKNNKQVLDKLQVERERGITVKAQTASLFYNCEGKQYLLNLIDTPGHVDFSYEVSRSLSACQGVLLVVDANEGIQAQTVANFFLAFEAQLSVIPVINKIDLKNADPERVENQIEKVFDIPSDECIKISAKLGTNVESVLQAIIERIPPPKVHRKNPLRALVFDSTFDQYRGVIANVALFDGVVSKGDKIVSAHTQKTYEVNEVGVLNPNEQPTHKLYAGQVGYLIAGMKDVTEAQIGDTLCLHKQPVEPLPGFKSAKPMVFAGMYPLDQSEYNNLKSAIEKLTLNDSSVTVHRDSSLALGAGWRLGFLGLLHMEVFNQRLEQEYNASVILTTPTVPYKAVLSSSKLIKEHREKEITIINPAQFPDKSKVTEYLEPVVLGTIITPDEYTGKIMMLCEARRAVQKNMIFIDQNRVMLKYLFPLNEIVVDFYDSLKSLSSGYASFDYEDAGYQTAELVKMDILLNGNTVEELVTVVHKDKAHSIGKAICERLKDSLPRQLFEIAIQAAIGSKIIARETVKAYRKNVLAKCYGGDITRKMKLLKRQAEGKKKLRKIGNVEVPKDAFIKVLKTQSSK"}, "HADHA": {"biological_target": "HADHA (UniProt P40939)"}, "MTRF1L": {"biological_target": "MTRF1L (UniProt Q9UGC7)", "sequence (Q9UGC7 whole entry)": "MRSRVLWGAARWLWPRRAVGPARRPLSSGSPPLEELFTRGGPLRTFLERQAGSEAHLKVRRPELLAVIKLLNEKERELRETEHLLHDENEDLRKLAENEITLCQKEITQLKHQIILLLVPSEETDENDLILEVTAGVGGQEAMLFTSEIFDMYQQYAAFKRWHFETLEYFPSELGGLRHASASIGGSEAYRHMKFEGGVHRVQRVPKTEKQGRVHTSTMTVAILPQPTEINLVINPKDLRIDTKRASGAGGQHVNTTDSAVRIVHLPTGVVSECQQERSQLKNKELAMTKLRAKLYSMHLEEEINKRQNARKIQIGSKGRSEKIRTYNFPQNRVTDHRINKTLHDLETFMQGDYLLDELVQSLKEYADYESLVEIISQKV"}, "NOCT": {"biological_target": "NOCT (UniProt Q9UK39)"}, "OGDH": {"biological_target": "OGDH (UniProt Q02218)", "sequence (Q02218 whole entry)": "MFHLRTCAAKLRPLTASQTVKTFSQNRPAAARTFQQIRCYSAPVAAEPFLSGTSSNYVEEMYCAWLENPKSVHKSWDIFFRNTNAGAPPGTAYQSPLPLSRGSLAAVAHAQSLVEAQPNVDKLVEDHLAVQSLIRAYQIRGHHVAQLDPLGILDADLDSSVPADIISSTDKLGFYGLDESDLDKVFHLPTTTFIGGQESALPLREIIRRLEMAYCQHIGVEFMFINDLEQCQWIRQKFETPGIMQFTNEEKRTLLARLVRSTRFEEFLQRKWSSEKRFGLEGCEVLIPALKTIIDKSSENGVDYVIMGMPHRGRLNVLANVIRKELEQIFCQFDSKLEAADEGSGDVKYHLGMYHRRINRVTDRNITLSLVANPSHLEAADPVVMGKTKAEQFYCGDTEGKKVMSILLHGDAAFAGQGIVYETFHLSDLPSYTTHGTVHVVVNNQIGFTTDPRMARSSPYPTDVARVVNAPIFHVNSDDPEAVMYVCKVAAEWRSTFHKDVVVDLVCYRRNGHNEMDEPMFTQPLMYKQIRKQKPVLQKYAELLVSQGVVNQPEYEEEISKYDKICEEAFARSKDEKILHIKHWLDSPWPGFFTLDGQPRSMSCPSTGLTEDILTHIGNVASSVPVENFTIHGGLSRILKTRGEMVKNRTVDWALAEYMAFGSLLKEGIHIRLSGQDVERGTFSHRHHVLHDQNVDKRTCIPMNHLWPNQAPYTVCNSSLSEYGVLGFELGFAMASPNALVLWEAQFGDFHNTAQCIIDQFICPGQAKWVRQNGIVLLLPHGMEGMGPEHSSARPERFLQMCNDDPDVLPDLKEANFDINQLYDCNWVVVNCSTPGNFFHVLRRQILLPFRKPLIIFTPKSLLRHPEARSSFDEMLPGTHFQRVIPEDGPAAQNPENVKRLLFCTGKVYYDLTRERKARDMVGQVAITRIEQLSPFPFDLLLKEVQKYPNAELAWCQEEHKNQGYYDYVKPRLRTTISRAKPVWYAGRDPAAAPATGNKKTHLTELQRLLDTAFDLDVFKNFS"}, "OGDHL": {"biological_target": "OGDHL (UniProt Q9ULD0)"}, "PDSS1": {"biological_target": "PDSS1 (UniProt Q5T2R2)", "sequence (Q5T2R2 whole entry)": "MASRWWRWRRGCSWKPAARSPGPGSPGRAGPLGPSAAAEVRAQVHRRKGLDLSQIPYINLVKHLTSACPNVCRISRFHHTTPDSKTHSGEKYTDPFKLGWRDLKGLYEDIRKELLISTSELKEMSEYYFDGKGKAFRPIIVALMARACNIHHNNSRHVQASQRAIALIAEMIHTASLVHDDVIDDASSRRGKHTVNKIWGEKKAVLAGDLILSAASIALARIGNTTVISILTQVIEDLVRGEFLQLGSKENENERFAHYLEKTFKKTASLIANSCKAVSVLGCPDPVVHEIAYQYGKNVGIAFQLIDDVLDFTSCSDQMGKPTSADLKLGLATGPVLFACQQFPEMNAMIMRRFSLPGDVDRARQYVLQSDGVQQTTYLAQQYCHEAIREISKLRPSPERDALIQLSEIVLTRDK"}, "PHB2": {"biological_target": "PHB2 (UniProt Q99623)", "sequence (Q99623 whole entry)": "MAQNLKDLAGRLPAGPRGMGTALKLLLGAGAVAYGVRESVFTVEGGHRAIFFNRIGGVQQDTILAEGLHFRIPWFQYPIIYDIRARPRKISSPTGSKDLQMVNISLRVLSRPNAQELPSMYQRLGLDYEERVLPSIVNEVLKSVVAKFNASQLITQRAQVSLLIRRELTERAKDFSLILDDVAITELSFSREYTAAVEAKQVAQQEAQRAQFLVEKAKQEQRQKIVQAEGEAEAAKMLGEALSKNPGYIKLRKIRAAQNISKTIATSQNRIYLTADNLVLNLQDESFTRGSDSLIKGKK"}, "PMPCA": {"biological_target": "PMPCA (UniProt Q10713)", "sequence (Q10713 whole entry)": "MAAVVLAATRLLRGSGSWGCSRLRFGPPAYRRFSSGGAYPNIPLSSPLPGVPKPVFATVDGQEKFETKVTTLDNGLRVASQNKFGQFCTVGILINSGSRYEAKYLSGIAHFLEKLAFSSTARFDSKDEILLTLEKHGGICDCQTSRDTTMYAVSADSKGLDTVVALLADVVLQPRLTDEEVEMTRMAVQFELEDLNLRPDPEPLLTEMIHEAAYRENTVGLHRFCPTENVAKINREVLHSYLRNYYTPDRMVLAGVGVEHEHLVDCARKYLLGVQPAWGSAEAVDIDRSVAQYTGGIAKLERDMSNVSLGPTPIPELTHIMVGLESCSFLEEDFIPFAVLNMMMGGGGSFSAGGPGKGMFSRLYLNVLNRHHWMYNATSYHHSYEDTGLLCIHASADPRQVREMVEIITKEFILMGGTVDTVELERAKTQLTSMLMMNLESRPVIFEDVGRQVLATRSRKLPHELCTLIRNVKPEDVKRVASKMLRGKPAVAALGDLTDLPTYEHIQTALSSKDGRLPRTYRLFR"}, "PRDX6": {"biological_target": "PRDX6 (UniProt P30041)"}, "RMND1": {"biological_target": "RMND1 (UniProt Q9NWS8)"}, "SAMM50": {"biological_target": "SAMM50 (UniProt Q9Y512)", "sequence (Q9Y512 whole entry)": "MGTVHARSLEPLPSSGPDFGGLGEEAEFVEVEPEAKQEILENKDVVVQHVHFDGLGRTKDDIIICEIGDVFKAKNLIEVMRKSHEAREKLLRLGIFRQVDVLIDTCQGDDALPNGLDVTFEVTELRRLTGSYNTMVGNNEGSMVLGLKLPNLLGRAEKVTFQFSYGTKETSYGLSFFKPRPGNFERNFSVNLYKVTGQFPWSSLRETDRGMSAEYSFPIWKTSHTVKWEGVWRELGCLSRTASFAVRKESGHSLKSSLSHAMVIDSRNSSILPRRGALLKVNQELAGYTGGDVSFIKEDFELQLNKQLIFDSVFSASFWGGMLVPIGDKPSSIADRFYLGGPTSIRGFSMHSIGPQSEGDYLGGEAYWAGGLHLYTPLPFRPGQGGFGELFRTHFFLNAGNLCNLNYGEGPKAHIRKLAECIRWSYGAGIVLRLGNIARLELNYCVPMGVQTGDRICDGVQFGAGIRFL"}, "SDHA": {"biological_target": "SDHA (UniProt P31040)"}, "SIRT3": {"biological_target": "SIRT3 (UniProt Q9NTG7)"}, "SLC25A19": {"biological_target": "SLC25A19 (UniProt Q9HC21)", "sequence (Q9HC21 whole entry)": "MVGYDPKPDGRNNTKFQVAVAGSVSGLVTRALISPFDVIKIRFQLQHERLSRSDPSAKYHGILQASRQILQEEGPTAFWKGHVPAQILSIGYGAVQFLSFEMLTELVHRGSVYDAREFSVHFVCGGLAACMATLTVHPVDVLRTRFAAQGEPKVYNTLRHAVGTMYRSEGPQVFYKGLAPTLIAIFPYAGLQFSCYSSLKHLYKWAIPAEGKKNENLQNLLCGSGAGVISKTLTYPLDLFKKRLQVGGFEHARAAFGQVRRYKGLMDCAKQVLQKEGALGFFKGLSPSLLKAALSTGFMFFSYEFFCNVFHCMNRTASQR"}, "SPRYD4": {"biological_target": "SPRYD4 (UniProt Q8WW59)"}, "TBRG4": {"biological_target": "TBRG4 (UniProt Q969Z0)"}, "TUFM": {"biological_target": "TUFM (UniProt P49411)"}},
  "data": [
    {"substance": "HSPD1, P10809", "values": [
      {"measurement": "cross-linked residues", "setting": "ACACA", "result": "K58 - K2167"},
      {"measurement": "cross-linked residues", "setting": "COX7C", "result": "K58 - K34"},
      {"measurement": "cross-linked residues", "setting": "HSDL2", "result": "K418 - K304"},
      {"measurement": "cross-linked residues", "setting": "IDH3G", "result": "K31 - K214"}
    ]},
    {"substance": "NDUFC1, O43677", "values": [
      {"measurement": "cross-linked residues", "setting": "ADCK1", "result": "K28 - K325"}
    ]},
    {"substance": "HADHA, P40939", "values": [
      {"measurement": "cross-linked residues", "setting": "ALDH3A2", "result": "K254 - M1"}
    ]},
    {"substance": "GUF1, Q8N442", "values": [
      {"measurement": "cross-linked residues", "setting": "APOO", "result": "K351 - K27"}
    ]},
    {"substance": "ATP5PD, O75947", "values": [
      {"measurement": "cross-linked residues", "setting": "ATP5PF", "result": "K63 - K79"}
    ]},
    {"substance": "DHX30, Q7L2E3", "values": [
      {"measurement": "cross-linked residues", "setting": "COQ3", "result": "K303 - K196"}
    ]},
    {"substance": "ACADM, P11310", "values": [
      {"measurement": "cross-linked residues", "setting": "GUF1", "result": "K144 - K664"}
    ]},
    {"substance": "BCL2, P10415", "values": [
      {"measurement": "cross-linked residues", "setting": "HADHA", "result": "M1 - K254"}
    ]},
    {"substance": "TOMM20, Q15388", "values": [
      {"measurement": "cross-linked residues", "setting": "MTRF1L", "result": "K56 - K74"}
    ]},
    {"substance": "ALDH4A1, P30038", "values": [
      {"measurement": "cross-linked residues", "setting": "NOCT", "result": "K93 - M1"}
    ]},
    {"substance": "VDAC1, P21796", "values": [
      {"measurement": "cross-linked residues", "setting": "OGDH", "result": "K61 - K999"}
    ]},
    {"substance": "PDHA1, P08559", "values": [
      {"measurement": "cross-linked residues", "setting": "OGDHL", "result": "K40 - K525"}
    ]},
    {"substance": "NDUFV3, P56181", "values": [
      {"measurement": "cross-linked residues", "setting": "PDSS1", "result": "M1 - K91"}
    ]},
    {"substance": "PHB1, P35232", "values": [
      {"measurement": "cross-linked residues", "setting": "PHB2", "result": "K202 - K216"}
    ]},
    {"substance": "PMPCB, O75439", "values": [
      {"measurement": "cross-linked residues", "setting": "PMPCA", "result": "K148 - K64"}
    ]},
    {"substance": "COX5B, P10606", "values": [
      {"measurement": "cross-linked residues", "setting": "PRDX6", "result": "K57 - K63"}
    ]},
    {"substance": "BCKDHB, P21953", "values": [
      {"measurement": "cross-linked residues", "setting": "RMND1", "result": "K381 - K145"}
    ]},
    {"substance": "VDAC2, P45880", "values": [
      {"measurement": "cross-linked residues", "setting": "SAMM50", "result": "K74 - G2"}
    ]},
    {"substance": "SNAP29, O95721", "values": [
      {"measurement": "cross-linked residues", "setting": "SDHA", "result": "K124 - K517"}
    ]},
    {"substance": "MACROD1, Q9BQ69", "values": [
      {"measurement": "cross-linked residues", "setting": "SIRT3", "result": "K99 - K399"}
    ]},
    {"substance": "BPHL, Q86WA6", "values": [
      {"measurement": "cross-linked residues", "setting": "SLC25A19", "result": "V2 - V2"}
    ]},
    {"substance": "ATP5F1D, P30049", "values": [
      {"measurement": "cross-linked residues", "setting": "SPRYD4", "result": "K136 - K33"}
    ]},
    {"substance": "ACSM4, P0C7M7", "values": [
      {"measurement": "cross-linked residues", "setting": "TBRG4", "result": "K542 - K576"}
    ]},
    {"substance": "ACACB, O00763", "values": [
      {"measurement": "cross-linked residues", "setting": "TUFM", "result": "K1705 - K259"}
    ]}
  ]
}
